In all, about 360,000 compounds went through this assay and about 1,100 (0.31%) were called active. Only a selection was taken, and actives are over-represented in it overall. A number with no mark means an inactive call. Cut-off read from the data, not from the text of the source: active = activity change below about -80%; inconclusive = mostly about -51% to -80%; inactive = weaker than that.
Molecular target: RAC-alpha serine/threonine-protein kinase (Homo sapiens) (UniProt P31749)
Test: HTS Assay for Inhibitors of Akt Phophorylation: Primary Screen
Conditions: Neuro2A IGF-stimulated pAkt S473 HTRF, 20 min; at 50 µM, active compounds read low
Excerpt: The serine/threonine protein kinase Akt (protein kinase B) regulates various cellular processes, including cell survival, growth, proliferation, migration and differentiation. It has been well established that Akt is activated through two essential steps involving membrane translocation and phosphorylation. Cytosolic Akt is recruited to the plasma membrane via the interaction between the PH domain and membrane PIP3 produced by phosphoinositide-3 kinase (PI3K) upon growth factor receptor stimulation. The membrane-Akt interaction results in conformational changes of Akt, enabling its activation through phosphorylation at T308 in the kinase domain and at S473 in the C-terminal hydrophobic motif by PDK1 and mTOR-rictor complex (mTORC2), respectively. […] These findings indicate that S473 phosphorylation, as an important modulator of Akt activation, may be a valuable drug target for cell growth, survival, proliferation and differentiation. These inhibitors also may have significant therapeutic potential with fewer side effects, especially for the conditions involving hyperactive Akt signaling, such as cancer and Alzheimer's disease.
To this end, a miniaturized assay was developed to be screened against the Molecular Libraries Small Molecule Repository (MLSMR).
NIH Chemical Genomics Center [NCGC]
NIH Molecular Libraries Probe Centers Network [MLPCN]
Assay Submitter (PI): Hee-Yong Kim, National Institute on Alcohol Abuse and Alcoholism
3 uL of Neuro2A cell suspension in DMEM containing 0.5% FBS and […] antibiotics mix was plated in a white solid bottom tissue culture-treated 1536-well plate (Greiner Bio-One, Monroe, NC) at 4,500 cells per well and incubated overnight at 37 deg C. 23 nL/well of compound solutions in DMSO was added with Pintool transfer (Kalypsis, San Diego, CA) at single […] final concentration. Then, the cells were stimulated with 1.5 uL of IGF (6 nM final concentration) and incubated at 37 deg C for 20 min. The reaction was terminated by the addition of 1.5 uL blocking reagent mixed with lysis buffer (1:25 correspondingly) provided with HTRF(R) Phospho Akt (Ser473) kit (Cisbio US, Bedford, MA), with following incubation for 50 min at ambient temperature. The detection HTRF conjugates from the kit were prepared according to the protocol, pre-mixed 1:1 prior to dispensing, and 2 uL/well was added with BioRAPTR FRD dispenser (Beckman Coulter). The assay plates were incubated for 24 hours at ambient temperature, and the HTRF fluorescence was measured using Envision plate reader (PerkinElmer) with excitation at 330nm, emission at 615nm (Eu(3)-Cryptate donor signal) and 665nm (d2 acceptor signal). The ratio of […] was calculated for each well.
% is set by controls: 0 for no effect and ±100 for the full control effect.

| Structure (SMILES) | activity change |
| --- | --- |
| CCCCC[C@H](C)N1C[C@@H](COCc2ccccc2)Oc2cc(N3CC[C@@H](N(C)C)C3)ccc2S1(=O)=O | inactive |
| CCOc1ccc2c(c1)cc(CN(C(=O)CC)C1CCCCC1)c1nnnn12 | 1.69% |
| Cc1ccc(-c2c3c(=O)n(C)c(=O)n(C)c3cn2-n2cnnc2)cc1 | -111% (active) |
| COc1ccccc1N1CCN(C(=O)CSc2ncnc3c2cnn3-c2ccc(C)c(C)c2)CC1 | inactive |
| c1ccc(Nc2nc(-c3ccncc3)cs2)nc1 | -89.8% (active) |
| Cc1nonc1NC(=O)CSc1nc2ccccc2cc1C#N | inactive |
| CC1=NN(C(C)C)C(=O)C1 | -118% (active) |
| CCOC(=O)NC(=O)CSc1nnc(SCCC(=O)O)s1 | inactive |
| COc1ccccc1P(=O)(c1ccccc1)c1ccccc1NC(C)=O (configuration not stated) | inactive |
| CCc1c(-c2ccc(F)cc2)ncn1Cc1cccc(-c2ccccc2)c1 | inactive |
| CCOC(=O)C=Cc1ccc(C(=O)OCC)[nH]1 | inactive |
| FC(F)(F)c1cccc(-c2nc3ccccc3n2C(c2ccccc2)c2nc3ccccc3[nH]2)c1 (configuration not stated) | inactive |
| FC(F)(F)c1cnc(Oc2ccccc2-c2nnc(-c3ccc(Cl)cc3)o2)c(Cl)c1 | -102% (active) |
| O=C(CCCn1c(=O)oc2ccccc21)Nc1cccnc1 | 5.91% |
| Cc1[nH]c(=O)c(C(=O)/C=C/c2ccccc2)c2c1CCCC2 | -93.4% (active) |
| CC1(C(=O)NCc2ccccc2)CSCC(=O)N1CCCN1CCOCC1 (configuration not stated) | inactive |
| COc1ccc(OC)c(NC(=O)Cc2cccs2)c1 | inactive |
| Cc1cccc(C)c1NC(=O)C(c1cccc(F)c1)N1CCN(C)CC1 (configuration not stated) | inactive |
| O=C1C(=O)N(CCN2CCOCC2)C(c2cccc(Cl)c2)/C1=C(/O)c1ccc2c(c1)OCO2 (configuration not stated) | inactive |
| O=C(COC(=O)Cc1ccc(Cl)cc1Cl)NCc1ccco1 | inactive |
| Cc1ccnc(NC(=O)CCC(=O)N(CC(=O)NCc2ccccc2)Cc2ccco2)c1 | inactive |
| CCc1ccccc1N(CC(=O)NCCSCc1ccco1)S(C)(=O)=O | inactive |
| Cc1cccc2cc(CN(Cc3nnnn3Cc3ccccc3)C3CCCC3)c(=O)[nH]c12 | inactive |
| CCC(c1nc2ccccc2[nH]1)n1c(=O)c(-c2cccs2)nc2ccccc21 (configuration not stated) | inactive |
| CN(c1ccc(C(=O)N2CCc3ccccc3C2)cc1)S(C)(=O)=O | -108% (active) |
| COc1ccc(C(=O)NC2CCN(C(=O)Nc3ccc(F)cc3)CC2)cc1 | inactive |
| O=C1Nc2ccccc2-n2nnnc2C1N1CCN(c2cccc(C(F)(F)F)n2)CC1 (configuration not stated) | inactive |

From PubChem BioAssay AID651550 (National Center for Advancing Translational Sciences (NCATS), 2012)
